Several values for one entry are separate records, joined by “and”; a condition that tells them apart may be missing. Identical values can stand only once. Inconclusive results are not listed. A call without a number means that no potency is given here. Activity calls are given as the source filed them. The call rests on the fitted dose curve.
Potency means the concentration at half of the fitted maximal effect.

The assay is described as follows: qHTS assay to identify small molecule agonists of the endoplasmic reticulum stress response signaling pathway - cell viability counter screen (AID 1159517). Further: nearly all actives have a fitted effect of over 50% in size. The conditions noted are these: ESRE-bla HeLa viability, CellTiter-Glo luminescence, 5 h; series mostly up to 61 µM. The source says:
U.S. Tox21 Program National Center for Advancing Translational Sciences [NCATS] NIH Chemical Genomics Center [NCGC] U.S. Environmental Protection Agency [EPA] National Institutes of Environmental Health Sciences [NIEHS] National Toxicology Program [NTP] U.S. Food and Drug Administration [FDA] Tox21 Assay Overview: Endoplasmic Reticulum (ER) plays an important role in cellular signaling, protein folding/maturation, stress response, lipid biosynthesis, calcium storage and release etc. Under stress conditions, proteins in ER misfold or unfold, and leading to the expression of ER stress responsive genes. ER stress has been associated with a variety of pathophysiological conditions such as cancer, inflammation, neurodegenerative diseases, diabetes, ischemic heart disease etc. To identify the compounds that induce ER stress response, an ER stress reporter cell line, CellSensor ESRE-bla HeLa (Life Technologies, Carlsbad, CA) containing a beta-lactamase reporter gene under control of the Endoplasmic reticulum Stress Response Element (ESRE) was used to screen Tox21 10K compound library. The cytotoxicity of the Tox21 compound library against the ESRE-bla HeLa cell line was tested in parallel by measuring cell viability using the CellTiter-Glo assay in the same wells.
Tox21 Assay Protocol Summary: ESRE-bla HeLa cells were dispensed at 1,500 cells/6 uL of assay medium per well into black wall/clear-bottom 1536-well plates using a Multidrop Combi (ThermoFisher Scientific, Waltham, MA) dispenser. After the assay plates were incubated at 37 C and 5% CO2 for an overnight, 23 nL of compounds dissolved in DMSO, positive controls or DMSO only was transferred to the assay plate by a Pintool station (Kalypsys, San Diego, CA). The assay plates were incubated at 37 C and 5% CO2 for 5 hr. One uL of LiveBLAzer B/G FRET substrate (Life Technologies) was added using a FRD (Flying Reagent Dispenser, Aurora Discovery, San Diego, CA) and the plates were incubated at room temperature for 2 hr. Fluorescence intensity (405 nm excitation, 460 nm and 530 nm emissions) was measured using an Envision plate reader (PerkinElmer, Shelton, CT). For cytotoxicity, 4 ul/well of CellTiter-Glo reagent was added into the assay plates using an FRD. After 30 min incubation at room temperature, the luminescence intensity was measured using a ViewLux plate reader (PerkinElmer).
Turning to `Nc1ccc2cc(S(=O)(=O)O)cc(O)c2c1N=Nc1ccccc1C(F)(F)F`, the Potency entry is “inactive”.

Regarding `CCN(CC)CCNC(=O)c1c(C)[nH]c(/C=C2\C(=O)Nc3ccc(F)cc32)c1C`, the Potency was 7.56 µM (active).

As for `CCc1cc(SCc2sc(-c3ccc(C(F)(F)F)cc3)nc2CN2CCN(c3ccc(OC)cc3)CC2)ccc1OCC(=O)O`, the Potency is 54.9 µM (active).

With `Cc1cc(O)c(C(C)(C)C)cc1Sc1cc(C(C)(C)C)c(O)cc1C`, the Potency was 21.8 µM (active).

As to `Cc1cccc(N(C)C(=S)Oc2ccc3c(c2)C2CCC3C2)c1` (stereo not given), the Potency result was “inactive”.

For the molecule `NNc1nc(-c2ccc(N)cc2)cs1`, the Potency entry is “inactive”.

As to `NC(=O)N1C(=O)C(C(=O)c2cc(Cl)cs2)c2cc(F)c(Cl)cc21` (stereo not given), the Potency result is “inactive”.

In the case of `CN(C)CCCOC1(Cc2ccccc2)CCCCCC1`, the Potency result is “inactive”.

As for `CSc1ccc(C(=O)c2[nH]c(=O)[nH]c2C)cc1`, the Potency result is “inactive”.

With `Cc1[nH]cnc1C[C@H]1CCc2c(C)c3ccccc3n2C1=O`, the Potency entry is “inactive”.

With `Fc1ccc([C@@H]2CCNC[C@H]2COc2ccc3c(c2)OCO3)cc1`, the Potency entry is “inactive”.

`Cc1cc(O)c(Cl)c(C)c1Cl`: the Potency is 54.9 µM (active).

Consider `COc1ccc(-c2ccc3cc(C(=O)O)ccc3c2)cc1C12CC3CC(CC(C3)C1)C2`, for which the Potency was 10.7 µM (active).

Turning to `CCC(C)(C)C1CCCCC1OC(C)=O` (stereo not given), the Potency entry was “inactive”.

With `CNCc1cc(F)ccc1Oc1ccc(Cl)c(Cl)c1`, the Potency result was “inactive”.

Regarding `O=C(NO)C1(NS(=O)(=O)c2ccc(Oc3ccc(F)cc3)cc2)CCOCC1`, the Potency result was “inactive”.

Turning to `[Cl][Bi]([Cl])([c]1ccccc1)([c]1ccccc1)[c]1ccccc1`, the Potency was 38.7 µM (active).

On to `COc1cc(-c2ccc(N=C=O)c(OC)c2)ccc1N=C=O`, for which the Potency entry is “inactive”.

`CCCCCCCCOc1ccccc1C(=O)Nc1ccc(C(=O)OCC[N+](C)(CC)CC)cc1`: the Potency result was “inactive”.

Turning to `O=c1[nH]sc2cc(Cl)ccc12`, the Potency result was “inactive”.

As for `Clc1ccc2cc3ccccc3cc2c1`, the Potency entry is “inactive”.

Turning to `CCCCCCCC[P+](CCCCCCCC)(CCCCCCCC)CCCCCCCC`, the Potency is 13.7 µM (active).

For `ON=C1CCCC1`, the Potency entry was “inactive”.

`CC(C)c1ccc2c(c1)CC[C@H]1[C@](C)(CN)CCC[C@]21C`: the Potency is 9.77 µM (active).

Turning to `CC(=O)S[C@@H]1CC2=CC(=O)CC[C@]2(C)[C@H]2CC[C@@]3(C)[C@@H](CC[C@@]34CCC(=O)O4)[C@H]12`, the Potency entry is “inactive”.

As for `CCCN(CCC)c1c([N+](=O)[O-])cc(C(F)(F)F)c(N)c1[N+](=O)[O-]`, the Potency is 43.5 µM (active).

For `Clc1ccc2n[nH]nc2c1`, the Potency result was “inactive”.

For `OCCN(CCO)c1nc(N2CCCCC2)c2nc(N(CCO)CCO)nc(N3CCCCC3)c2n1`, the Potency result was “inactive”.

Consider `CCCCC(CC)COP(=O)(O)OCC(CC)CCCC` (stereo not given), for which the Potency is 55 µM (active) and 49 µM (active).

As for `Nc1nc2ccccc2n1Cc1ccc(F)cc1`, the Potency result was “inactive”.

Turning to `CCCCCCOC(=O)c1ccc(O)cc1`, the Potency is 49 µM (active).

`O=c1c(-c2ccccc2)c1-c1ccccc1`: the Potency result is “inactive”.

In the case of `OCCCCCCCCCCCCBr`, the Potency result was “inactive”.

As to `CCCCCCCCCCC=O`, the Potency entry is “inactive”.

In the case of `Nc1ccc(N)c2ccccc12`, the Potency is 0.775 µM (active).

Turning to `COc1ccc(C(=O)/C(Br)=C\C(=O)O)cc1`, the Potency entry was “inactive”.

As for `CCCC(c1cc(C(C)(C)C)c(O)cc1C)c1cc(C(C)(C)C)c(O)cc1C`, the Potency was 22.1 µM (active).

On to `CCOC(=O)O[C@H](C)OC(=O)c1ccc2c(c1)cc(C(=O)NC1CCN(C(C)C)CC1)n2Cc1cc(-c2ccc(Cl)s2)on1`, for which the Potency was 45.8 µM (active).

Consider `CC(C)=CCOc1ccc(/C=C/C(=O)c2ccc(OCC=C(C)C)cc2OCC(=O)O)cc1`, for which the Potency result is “inactive”.

Regarding `CC1=NC(C)OC1C` (stereo not given), the Potency result is “inactive”.

Values taken from PubChem BioAssay (Tox21).
